Measured values published in PubChem BioAssay (Tox21).
Values joined by “and” are separate entries in the source; they are usually repeats but may differ in a detail not shown here. Equal entries are not always repeated. Records with an inconclusive call do not appear. A call without a number means that no potency is given here. Active and inactive are the calls of the source. Unless noted, the call rests on the fitted dose curve.

What was measured:
[1] = qHTS assay to identify small molecule antagonists of the vitamin D receptor (VDR) signaling pathway - cell viability counter screen (AID 743225; active means well fitted curve in the direction sought with a large enough effect in the repeat runs; an effect the other way counts as inactive or inconclusive; further: nearly all actives have a fitted effect of over 50% in size; further: potency means the concentration at half of the fitted maximal effect)
How it was run: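 Compounds were pinned onto VDR-bla HEK 293T cells together with 1-alpha,25-dihydroxyvitamin D3 at 3 nM final. After 16 h at 37C and 5% CO2 plus the reporter readout, cell viability was measured by CellTiter-Glo luminescence (30 min, room temperature).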

[2] = qHTS assay to identify small molecule agonists of the NFkB signaling pathway - cell viability counter screen (AID 1159515); further: series mostly up to about 61 µM; nearly all actives have a fitted effect of over 55% in size
How it was run: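 Tox21 library compounds were tested for cytotoxicity against NFkB-bla ME-180 cells during a 5 hr exposure at 37 C. CellTiter-Glo luminescence served as the viability read-out.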

[3] = qHTS assay to identify small molecule agonists of the endoplasmic reticulum stress response signaling pathway (AID 1159516; active means well fitted activation curve with a large enough effect in the signal ratio in the repeat runs, not every such curve was filed as active; the % refers to the signal ratio; further: potency means the concentration at half of the fitted maximal effect)
How it was run: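 Fluorescence at 460 and 530 nm (405 nm excitation) reports beta-lactamase from an ER stress response element in HeLa cells treated 5 hr at 37 C.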

[4] = qHTS assay to identify small molecule agonists of the endoplasmic reticulum stress response signaling pathway - cell viability counter screen (AID 1159517); further: series mostly up to about 61 µM; nearly all actives have a fitted effect of over 50% in size
How it was run: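 Cytotoxicity of test compounds toward ESRE-bla HeLa cells was assessed after 5 hr exposure. The luminescent CellTiter-Glo signal was measured 30 min after reagent addition.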

[5] = qHTS assay to identify small molecule antagonists of the retinoid-related orphan receptor gamma (ROR-gamma) signaling pathway - cell viability counter screen (AID 1159520; active means well fitted curve in the direction sought with a large enough effect in the repeat runs; an effect the other way counts as inactive or inconclusive; further: nearly all actives have a fitted effect of over 50% in size; further: potency means the concentration at half of the fitted maximal effect)
How it was run: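 Tet-on ROR gamma CHO cells (1,000/well) were plated 4 hr, given compounds in DMSO for 2 hr at 37 C, then induced with 1 uM final doxycycline for 16 hr. Viability was read as ATP by CellTiter-Glo luminescence after 30 min.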

[6] = biological target: Nuclear receptor ROR-gamma (Homo sapiens) (UniProt P51449); test: qHTS assay to identify small molecule antagonists of the retinoid-related orphan receptor gamma (ROR-gamma) signaling pathway (AID 1159521; active means well fitted curve in the direction sought with a large enough effect in the repeat runs; an effect the other way counts as inactive or inconclusive; further: nearly all actives have a fitted effect of over 50% in size; further: potency means the concentration at half of the fitted maximal effect)
How it was run: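 Test compounds were applied to Tet-on RORγ CHO cells 2 h ahead of doxycycline hyclate (1 uM final). Luciferase reporter activity was quantified by luminescence after 16 h at 37 C and 5% CO2.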

[7] = qHTS assay to identify small molecule agonists of the AP-1 signaling pathway - cell viability counter screen (AID 1159525); further: nearly all actives have a fitted effect of over 55% in size
How it was run: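 Each titration point was normalised to DMSO and tetra n-octyl ammonium bromide controls. The read was Cell Titer Glo luminescence after 30 min at RT, following 5 h compound exposure of ME-180 AP-1-bla cells at 37 °C.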

[8] = qHTS assay to identify small molecule agonists of the AP-1 signaling pathway (AID 1159526)
[9] = biological target: Retinoic acid receptor RXR-alpha (Homo sapiens) (UniProt P19793); test: qHTS assay to identify small molecule agonists of the RXR signaling pathway (AID 1159527); further: nearly all actives have a fitted effect of over 35% in size
Retinoic acid receptor RXR-alpha (Homo sapiens), sequence (P19793 whole entry, looked up): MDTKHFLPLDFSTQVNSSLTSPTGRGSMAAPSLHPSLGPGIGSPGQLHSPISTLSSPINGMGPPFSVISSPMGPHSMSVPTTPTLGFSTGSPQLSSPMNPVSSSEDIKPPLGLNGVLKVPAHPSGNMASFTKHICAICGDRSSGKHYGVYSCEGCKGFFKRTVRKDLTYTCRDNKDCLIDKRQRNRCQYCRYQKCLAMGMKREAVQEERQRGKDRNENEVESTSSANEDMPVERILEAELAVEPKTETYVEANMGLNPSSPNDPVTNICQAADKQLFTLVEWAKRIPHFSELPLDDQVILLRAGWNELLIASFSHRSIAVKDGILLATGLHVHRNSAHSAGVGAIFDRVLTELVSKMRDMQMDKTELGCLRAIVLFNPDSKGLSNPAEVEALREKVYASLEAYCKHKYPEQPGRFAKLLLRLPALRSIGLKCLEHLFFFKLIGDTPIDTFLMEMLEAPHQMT
How it was run: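 Using 9-cis retinoic acid as the reference agonist, chemicals were tested in HEK 293T cells […] for 16 hr; substrate loading lasted 2 hr at room temperature.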

[10] = qHTS assay to identify small molecule agonists of the RXR signaling pathway - cell viability counter screen (AID 1159529; active means well fitted curve in the direction sought with a large enough effect in the repeat runs; an effect the other way counts as inactive or inconclusive)
How it was run: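 Compounds dissolved in DMSO were pinned onto HEK 293T cells carrying a beta-lactamase reporter under RXR-alpha control and incubated 16 hr. Cytotoxicity was then quantified by CellTiter-Glo luminescence.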

## COC1CC(=C(c2cccs2)c2cccs2)C[N+](C)(C)C1 (stereo unspecified)
[1]
  Potency: inactive
[2]
  Potency: inactive
[3]
  Potency: inactive
[4]
  Potency: inactive
[5]
  Potency: inactive
[6]
  Potency: inactive
[7]
  Potency: inactive
[8]
  Potency: inactive

## COc1ccc2c(c1OC)C(=O)O[C@H]2[C@@H]1c2cc3c(cc2CCN1C)OCO3
[1]
  Potency: inactive
[2]
  Potency: inactive
[3]
  Potency: inactive
[4]
  Potency: inactive
[5]
  Potency: inactive
[7]
  Potency: inactive
[8]
  Potency: inactive
[9]
  Potency: inactive
[10]
  Potency: inactive

## O=S(=O)(c1ccccc1)c1ccccc1
[1]
  Potency: inactive
[2]
  Potency: inactive
[3]
  Potency: inactive
[4]
  Potency: inactive
[5]
  Potency: inactive
[7]
  Potency: inactive
[8]
  Potency: inactive
[10]
  Potency: inactive

## CCCCOC(=O)CCC(=O)OCCCC
[1]
  Potency: inactive
[2]
  Potency: inactive
[3]
  Potency: inactive
[4]
  Potency: inactive
[5]
  Potency: inactive
[7]
  Potency: inactive
[8]
  Potency: inactive
[9]
  Potency: inactive
[10]
  Potency: inactive

## C[N+]1(CCF)[C@@H]2CC[C@H]1CC(OC(=O)C(O)(c1ccccc1)c1ccccc1)C2 (stereo partly specified)
[1]
  Potency: inactive
[2]
  Potency: inactive
[3]
  Potency: inactive
[4]
  Potency: inactive
[5]
  Potency: inactive
[7]
  Potency: inactive
[8]
  Potency: inactive
[9]
  Potency: inactive
[10]
  Potency: inactive

## COc1cc(CC(C)N)c(OC)cc1Br (stereo unspecified)
[1]
  Potency: inactive
[2]
  Potency: inactive
[3]
  Potency: inactive
[4]
  Potency: inactive
[5]
  Potency: inactive
[7]
  Potency: inactive
[8]
  Potency: inactive
[10]
  Potency: inactive

## CCCBr
[1]
  Potency: inactive
[2]
  Potency: inactive
[3]
  Potency: inactive
[4]
  Potency: inactive
[5]
  Potency: inactive
[6]
  Potency: inactive
[7]
  Potency: inactive
[8]
  Potency: inactive
[10]
  Potency: inactive

## CCOC(C(=O)OCCN(C)C)(c1ccccc1)c1ccccc1
[1]
  Potency: inactive
[2]
  Potency: inactive
[3]
  Potency: inactive
[4]
  Potency: inactive
[5]
  Potency: inactive
[7]
  Potency: inactive
[8]
  Potency: inactive
[10]
  Potency: inactive

## OC[P+](CO)(CO)CO
[1]
  Potency: inactive
[2]
  Potency: inactive
[3]
  Potency: 1.57 µM (active)
[4]
  Potency: inactive
[5]
  Potency: inactive
[7]
  Potency: inactive
[8]
  Potency: inactive
[9]
  Potency: inactive
[10]
  Potency: inactive

## C[N+]1(CCC(C(N)=O)(c2ccccc2)c2ccccc2)CCCCC1
[1]
  Potency: inactive
[2]
  Potency: inactive
[3]
  Potency: inactive
[4]
  Potency: inactive
[5]
  Potency: inactive
[7]
  Potency: inactive
[8]
  Potency: inactive
[9]
  Potency: inactive
[10]
  Potency: inactive

## Cc1ccc(N)c(C)c1
[1]
  Potency: inactive
[2]
  Potency: inactive
[3]
  Potency: inactive
[4]
  Potency: inactive
[5]
  Potency: inactive
[7]
  Potency: inactive
[8]
  Potency: inactive
[9]
  Potency: inactive
[10]
  Potency: inactive

## CCCCC1C(=O)NC(=O)N(C2CCCCC2)C1=O (stereo unspecified)
[1]
  Potency: inactive
[2]
  Potency: inactive
[3]
  Potency: inactive
[4]
  Potency: inactive
[5]
  Potency: inactive
[7]
  Potency: inactive
[8]
  Potency: inactive
[9]
  Potency: inactive
[10]
  Potency: inactive

## C=CC(=O)OCC
[1]
  Potency: inactive
[2]
  Potency: inactive
[3]
  Potency: inactive
[4]
  Potency: inactive
[5]
  Potency: inactive
[6]
  Potency: inactive
[7]
  Potency: inactive
[8]
  Potency: inactive
[10]
  Potency: inactive

## CC(Oc1cccc(Cl)c1)C(=O)O (stereo unspecified)
[1]
  Potency: inactive
[2]
  Potency: inactive
[3]
  Potency: inactive
[4]
  Potency: inactive
[5]
  Potency: inactive
[6]
  Potency: inactive
[7]
  Potency: inactive
[8]
  Potency: inactive
[10]
  Potency: inactive

## CC(C)(C)c1ccc(CCOc2ncnc3ccccc23)cc1
[1]
  Potency: inactive
[2]
  Potency: inactive
[3]
  Potency: inactive
[4]
  Potency: inactive
[5]
  Potency: inactive
[7]
  Potency: inactive
[8]
  Potency: inactive
[9]
  Potency: inactive

## O=C1c2ccccc2C(=O)N1SC(Cl)(Cl)Cl
[1]
  Potency: 34.2 µM (active)
[2]
  Potency: inactive
[4]
  Potency: inactive
[5]
  Potency: 30.2 µM (active) and 21.7 µM (active)
[7]
  Potency: inactive
[10]
  Potency: inactive

## CC1(C)[C@H](C(=O)O[C@H](C#N)c2cccc(Oc3ccccc3)c2)[C@@H]1C=C(Br)Br
[1]
  Potency: inactive
[2]
  Potency: inactive
[4]
  Potency: inactive
[5]
  Potency: inactive
[6]
  Potency: inactive
[7]
  Potency: inactive
[9]
  Potency: inactive
[10]
  Potency: inactive

## C[C@@H]1C[C@@H]([C@H](O)CC2CC(=O)NC(=O)C2)C(=O)[C@@H](C)C1
[1]
  Potency: inactive
[2]
  Potency: inactive
[3]
  Potency: inactive
[4]
  Potency: inactive
[6]
  Potency: 383 nM (active) and 137 nM (active) and 237 nM (active)
[7]
  Potency: inactive
[10]
  Potency: inactive
